Assay outcomes (PubChem)
Keap1-Nrf2 PPI = Keap1-Nrf2 protein-protein interaction inhibitors, primary screen, biochemical, fluorescence polarization, single point. Keap1 Kelch-Nrf2 peptide fluorescence polarization, 1536-well. inhibition, % at 9.4 µM. 340,000 compounds, 0.15% hits. AID 504523, 2011; in the data active = inhibition above about 12%;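 also: human Keap1 Kelch domain with fluorescein labeled Nrf2 9mer peptide probe; 0% = neutral control wells and 100% = peptide positive control; higher means more block of Keap1 binding to Nrf2 peptide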
C-LANA FP = inhibitors of KSHV C-LANA binding to DNA, primary screen, biochemical, fluorescence polarization, FAM-LBS DNA, MBP-C-LANA, single point; inhibition, % at 9 µM; Kaposi's sarcoma herpesvirus LANA C-terminal domain (residues 932-1162) DNA binding; AID 504423, 2011; 340,000 compounds, 0.078% hits;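 active = highest replicate inhibition at or above 60% at 9 µM, even if other replicates fall short; inactive = all replicates below 60% inhibition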;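 also: 0% = neutral control wells and 100% = 4 µM acridine orange control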
eLon inh = inhibitors of E. coli Lon protease, primary screen, biochemical, fluorescence polarization; AID 602123, 2011; inhibition, % at 7.94 µM; P0A9M0; purified E. coli Lon protease; 360,000 compounds, 0.42% hits; in the data active = inhibition above about 13%, passing the limit was not always enough;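 also: 0% = enzyme with probe and DMSO and 100% = no enzyme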
EBV gp42 block = Epstein-Barr virus gp42 inhibitors, primary screen, biochemical, uHTS, fluorescence polarization; AID 1085, 2008; inhibition, % (tested at 21.74 µM); Fluorescence polarization binding assay, mP read-out; 220,000 compounds, 0.42% hits; in the data active = inhibition above about 50%
Target sequence (Q1HVG2 whole entry, looked up): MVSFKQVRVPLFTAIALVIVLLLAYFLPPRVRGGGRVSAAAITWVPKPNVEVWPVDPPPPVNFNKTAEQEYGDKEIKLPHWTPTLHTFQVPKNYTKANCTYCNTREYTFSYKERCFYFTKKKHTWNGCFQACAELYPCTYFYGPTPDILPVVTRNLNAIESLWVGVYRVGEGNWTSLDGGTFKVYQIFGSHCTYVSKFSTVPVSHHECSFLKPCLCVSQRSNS
LANA-H2B inh = blockers of LANA interaction with H2A/H2B – biochemical, FP readout, HTS, primary screen; Protein LANA1 (Human herpesvirus 8 type P (isolate GK18)), Q9QR71; inhibition, % (test concentration not listed); cell-free LANA-H2A/H2B peptide, fluorescence polarization; 320,000 compounds, 0.6% hits; in the data active = inhibition mostly above about 10%, no sharp cut-off; inactive = mostly below about 6.7%
GLD-1 RNA inh = GLD-1/TGE RNA complex disruptors, primary screen, biochemical, fluorescence polarization | inhibition, % at 5.96 µM | Female germline-specific tumor suppressor gld-1 (Caenorhabditis elegans), Q17339 | AID 2280, 2010 | 320,000 compounds, 0.44% hits | purified GLD-1 + fluorescein TGE RNA;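 active = percent inhibition above a per-plate cutoff, the plate mean of test compounds plus 3 SD, cut at about 30% in these data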;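 also: 0% = DMSO wells with GLD-1 and probe and 100% = wells lacking GLD-1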
Target sequence (Q17339 whole entry, looked up): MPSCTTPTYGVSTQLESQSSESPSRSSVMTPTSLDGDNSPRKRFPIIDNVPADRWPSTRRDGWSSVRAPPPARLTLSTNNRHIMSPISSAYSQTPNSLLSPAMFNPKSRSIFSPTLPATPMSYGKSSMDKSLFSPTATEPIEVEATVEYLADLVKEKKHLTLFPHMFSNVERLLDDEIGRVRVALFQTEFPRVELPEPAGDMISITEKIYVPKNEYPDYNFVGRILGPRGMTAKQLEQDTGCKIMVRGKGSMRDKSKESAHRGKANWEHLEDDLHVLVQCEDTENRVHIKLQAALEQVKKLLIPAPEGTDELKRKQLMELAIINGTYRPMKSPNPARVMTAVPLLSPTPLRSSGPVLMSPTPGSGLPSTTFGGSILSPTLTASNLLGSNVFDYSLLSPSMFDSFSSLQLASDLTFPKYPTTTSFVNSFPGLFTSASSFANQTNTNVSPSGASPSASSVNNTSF
E coli Lon conf = E. coli Lon protease inhibitor retest, confirmation, biochemical, fluorescence polarization; 1,400 compounds, 31% hits; shares compounds with eLon inh; inhibition, % at 7.94 µM; purified E. coli Lon; in the data active = inhibition above about 16%;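 also: 0% = enzyme with probe and DMSO and 100% = no enzyme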
Starred values were filed as active, the others as inactive; · = not tested or not shown; + = active, no number. Only some compounds are listed: those with a hit (about 1.5% of all), similar ones and a draw of the others.

SMILES | Keap1-Nrf2 PPI | C-LANA FP | eLon inh | EBV gp42 block | LANA-H2B inh | GLD-1 RNA inh | E coli Lon conf
Cc1ccc(C(=O)ONc2ccc(N=O)cc2)cc1 | -4.0 | 2.4 | -0.9 | -10.5 | 0.6 | 2.3 | ·
COc1ccc(CCNC(=O)COc2cccc(-n3cnnn3)c2)cc1 | 2.9 | -0.5 | -7.0 | · | · | · | ·
CC(=O)c1cc2c(s1)-c1cc(F)ccc1OC2 | -5.8 | -0.5 | 4.2 | 19.1 | 1.9 | 9.1 | ·
Cc1ccnc(N2C(=O)c3cccc4c([N+](=O)[O-])ccc(c34)C2=O)c1 | -3.7 | 1.1 | 53.2* | 66.8* | 0.0 | 77.0* | 64.2*
CCN(CC)c1ccc(/C=N/NC(=O)c2c[nH]c3ccccc23)cc1 | -1.1 | 1.3 | 4.7 | -14.8 | 0.9 | -2.7 | ·
C[C@@H](c1ccccc1)N1C[C@H](COCc2ccccc2)Oc2cc(N3CC[C@H](O)C3)ccc2S1(=O)=O | · | · | 7.1 | · | · | · | ·
CCOC(=O)C1CCCN(C(=O)Cc2c(C(=O)O)[nH]c3ccccc23)C1 (stereo unspecified) | 0.5 | 0.8 | 24.4* | -4.1 | -0.7 | 8.4 | 20.6*
CCc1nc2ccc(C(=O)N(C)CCN(C)C)cn2c1N(CC)C(=O)NCCc1ccccc1 | · | · | 1.9 | · | · | · | ·
Cc1ccc(-c2csc3nc(C)n(-n4cccc4)c(=O)c23)o1 | -1.2 | -1.6 | 20.7* | 0.2 | 0.7 | 1.5 | -1.2
CC(=O)Nc1ccc(NC(=O)C(C)OC(=O)c2ccc(S(=O)(=O)N3CCCCC3)cc2)cc1 (stereo unspecified) | 4.0 | -2.2 | 67.1* | · | 0.1 | 0.7 | 4.8
Cc1ccc(C(=O)CC2(O)C(=O)Nc3ccccc32)s1 (stereo unspecified) | -2.7 | -3.0 | 0.4 | -10.9 | 1.3 | 3.9 | ·
Cc1nnc(N2C(=O)c3cccc4c([N+](=O)[O-])ccc(c34)C2=O)s1 | -0.3 | 0.6 | 15.1* | · | 1.3 | 6.1 | 13.3
CCn1c(SCC(=O)N2c3ccccc3Sc3ccccc32)nnc1-c1ccco1 | -2.8 | -0.7 | -7.5 | 13.1 | -6.2 | -4.0 | ·
NS(=O)(=O)c1ccc(NS(=O)(=O)c2ccc(C3CNC(=O)C3)cc2)cc1 (stereo unspecified) | -3.8 | -0.1 | 19.1* | · | 1.1 | 7.4 | 6.7
Cc1ccc(OCCNC(=O)c2cc(C3CC3)nc3c2cnn3C(C)C)cc1 | -0.9 | -1.4 | + | · | 1.6 | 4.8 | -32.7
CC(OC(=O)c1ccc(Cl)nc1)C(=O)Nc1ccc(S(=O)(=O)N2CCCC2)cc1 (stereo unspecified) | -1.1 | 2.3 | -4.7 | · | 0.4 | 10.6 | ·
COc1cccc(C(=O)NCc2ccc3c(c2)cc(C)n3C)c1 | 6.0 | 1.0 | 31.0* | -0.3 | -4.6 | 24.3 | 15.6
CC(C)(CNC(=O)c1ccc(NS(=O)(=O)c2ccc(Br)cc2)cc1)N1CCOCC1 | -3.1 | -0.4 | 5.8 | · | -3.2 | 0.7 | ·
O=C(C/C=N\OCc1ccc([N+](=O)[O-])cc1)Nc1ccc(Br)cc1 | -2.7 | -0.1 | 17.3* | 14.9 | -3.1 | 9.3 | -1.8
CCOC(=O)c1cc(OC)c2cccc(CN3CCC(C)(C(=O)NCCOC)C3)c2c1 (stereo unspecified) | · | · | 96.8* | · | · | · | 45.6*
O=C(O)/C=C/C(=O)Nc1ccc(O)cc1 | 2.4 | 6.2 | 120.5* | -8.6 | -0.1 | 1.1 | 0.5
O=C(c1[nH]ncc1-c1ccccc1)C1CO1 (stereo unspecified) | 1.0 | -1.9 | 50.0* | -13.6 | 8.3 | 3.6 | 20.8*
COc1ccc(N(CC(=O)Nc2cc(C)ccc2C)S(=O)(=O)c2c(C)noc2C)cc1 | 0.5 | -0.5 | 4.2 | · | 4.4 | 2.4 | ·
Cc1ccc(C(=O)NCCCn2ccnc2)cc1C | · | · | 20.6 | · | -3.4 | -2.7 | ·
COc1ccc(S(=O)(=O)NCc2ccc3c(c2)cc(C)n3C)cc1 | 0.0 | 0.9 | 14.7* | 7.0 | -1.7 | 11.2 | 9.9
SMILES | Keap1-Nrf2 PPI | C-LANA FP | eLon inh | EBV gp42 block | LANA-H2B inh | GLD-1 RNA inh | E coli Lon conf
Cc1onc(-c2ccccc2)c1C(=O)N1CCN(c2ccccc2)CC1 | -1.6 | -0.4 | -1.4 | · | -2.5 | 5.6 | ·
O=C(c1[nH]ncc1-c1cccc(Br)c1)C1CO1 (stereo unspecified) | -2.2 | 0.0 | 1.2 | -13.2 | -2.7 | 5.5 | ·
CC(=O)N(Cc1ccc(Cl)cc1)c1cnccn1 | 0.3 | -1.1 | -9.3 | · | 2.2 | -10.7 | ·
O=C1c2ccccc2C(=O)N1CCCn1c2ccc(Cl)cc2c2nc3ccccc3nc21 | 0.2 | -1.6 | 3.5 | · | · | · | ·
Cc1cc(N2CCCC2=O)cc(C)c1S(=O)(=O)Nc1c(C)nn(C)c1C | -3.3 | 0.9 | 4.1 | -17.3 | 2.8 | 5.3 | ·
COc1ccc(CNCC(O)(c2ccc(Cl)cc2)c2ccc(Cl)cc2)cc1 | -3.5 | 0.5 | 47.9* | -23.8 | 6.7 | 1.8 | -1.2
COc1ccc(CN2C[C@@H](CO)O[C@@H](n3cnc4c(NCCN(C)C)ncnc43)C2)cc1 | · | · | 0.2 | · | · | · | ·
Cc1cc(C)cc(CC(=O)N2CCC2(C)C(=O)NS(=O)(=O)c2cccc(F)c2)c1 (stereo unspecified) | · | · | 8.2 | · | · | · | ·
CCCC(c1nnnn1CCOC)N1CCN(C(=O)c2ccco2)CC1 (stereo unspecified) | 0.7 | -0.7 | 29.3* | -15.2 | -7.8 | -3.6 | -7.2
C=CCc1c(C)nc(SC)nc1Nc1ccc(C(C)=O)cc1 | 1.0 | -0.1 | 2.4 | -15.7 | -3.3 | 9.8 | ·
CN(Cc1ccccc1)C(=O)CN1C(=O)c2ccc([N+](=O)[O-])cc2C1=O | 0.2 | -1.0 | 18.5* | · | -0.3 | -3.2 | -1.3
O=C(Nc1ccn(CCCNCc2ccccn2)c(=O)n1)OCc1ccccc1 | -4.9 | -1.0 | 1.4 | · | · | · | ·
Cc1nn(-c2ccccc2)c2c1C(c1ccc([N+](=O)[O-])cc1)N1C(=N2)C(=O)Nc2ccccc21 (stereo unspecified) | 0.2 | -0.2 | -1.4 | -14.7 | 1.4 | 1.2 | ·
COc1ccc(N2C(=O)CSC2c2ccccc2)cc1 (stereo unspecified) | -4.2 | -1.9 | 1.0 | · | 2.2 | 0.1 | ·
CC1CCCCC1NC(=O)CN1C(=O)c2cccc(N)c2C1=O (stereo unspecified) | -0.8 | 1.0 | 16.8* | 79.4* | · | · | 25.5*
Cc1ccc(Cn2cc(/C=N/NC(=O)Cc3nnc(NC(=O)c4ccc(C)cc4)s3)c3ccccc32)cc1 | -0.8 | 1.3 | 0.9 | -12.9 | -2.5 | 0.0 | ·
